# This is one part of a sample in which hits are shown more often than they occur.
# ST2 inh: inhibitors of human ST2 (IL1RL1) binding to IL-33, primary screen, biochemical, AlphaLISA; AlphaLISA ST2-Fc/biotin-IL-33 interaction, 1 h; inhibition, % for hits at 17 µM; 78,000 tested, 2.3% active; in the data active = inhibition above about 30%
# Target sequence (Q01638 whole entry, looked up): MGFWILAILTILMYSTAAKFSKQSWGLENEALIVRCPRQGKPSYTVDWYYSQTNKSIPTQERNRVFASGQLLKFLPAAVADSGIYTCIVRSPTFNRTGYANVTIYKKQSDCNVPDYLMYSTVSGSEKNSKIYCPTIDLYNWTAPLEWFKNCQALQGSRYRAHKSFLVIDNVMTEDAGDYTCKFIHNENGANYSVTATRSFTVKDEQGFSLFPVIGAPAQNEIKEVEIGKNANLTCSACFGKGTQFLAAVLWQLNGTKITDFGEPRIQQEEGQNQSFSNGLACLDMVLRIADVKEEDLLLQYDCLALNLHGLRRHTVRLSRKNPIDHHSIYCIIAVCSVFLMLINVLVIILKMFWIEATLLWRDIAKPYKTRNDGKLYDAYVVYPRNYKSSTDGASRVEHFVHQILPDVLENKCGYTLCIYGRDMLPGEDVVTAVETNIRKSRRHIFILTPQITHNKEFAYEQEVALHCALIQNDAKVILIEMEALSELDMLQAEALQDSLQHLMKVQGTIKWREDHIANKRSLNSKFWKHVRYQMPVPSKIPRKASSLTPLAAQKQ
# A number is an active result; . = inactive.
SMILES,ST2 inh
O=C1[C@@H]2C3c4ccccc4C(Br)(c4ccccc43)[C@@H]2C(=O)N1c1ccc([N+](=O)[O-])cc1,34.0%
Cc1cccn2c(=O)c(C=NCc3ccccc3)c(NCCO)nc12,.
OC1CCCN(Cc2cccc(Oc3ccccc3)c2)C1 (stereo not given),.
CCC1CCc2c(sc(NC(=O)CCC(=O)O)c2C(N)=O)C1 (stereo not given),.
Cc1cccc(C(=O)Nc2c3c(nn2C(C)(C)C)CSC3)c1,.
COc1cc(N/C=C(/C#N)c2nc(-c3ccc(OC)c(OC)c3)cs2)c(OC)cc1Cl,40%
O=C(O)C[C@@H]1C(=O)O[C@H]2[C@H](OC(=O)c3cc(O)c(O)c(O)c3)[C@@H](OC(=O)c3cc(O)c(O)c4c3[C@H]1[C@H](O)C(=O)O4)[C@H](OC(=O)c1cc(O)c(O)c(O)c1)O[C@@H]2COC(=O)c1cc(O)c(O)c(O)c1,.
O=C(NCC1CCCN(Cc2nc3ccccc3s2)C1)c1cc2ccccc2[nH]1 (stereo not given),.
CC1=C(C(=O)Nc2ccc(C)cc2C)C(c2cccc(F)c2)n2nnnc2N1 (stereo not given),.
Clc1ccc(-c2ncnn2-c2ccccc2Cl)cc1,.
OC1(/C=C/C2(O)CCCCC2)CCCCC1,.
O=C1c2ccc([N+](=O)[O-])cc2C(=O)N1c1c[nH]c(=O)[nH]c1=O,.
O=[N+]([O-])c1cc(Cl)c2cccnc2c1O,.
CC(C)c1cc(N2CC[C@@H](N3CCOCC3)[C@H](O)C2)nc(C(F)(F)F)n1,.
Oc1cccc(C=Nc2ccc(Cl)c(Cl)c2)c1O,.
O=C1N=C(N2CCOCC2)S/C1=C/c1ccc(Cl)cc1,.
CC(C)C(=O)Nc1nnc(N=Cc2ccc(Br)s2)s1,.
Cn1cc(CC(=O)NCc2ccco2)c2ccccc21,.
COc1cc(/C=C2\SC(N3CCCCC3)=NC2=O)cc(OC)c1OC,.
NCCCCC(=O)O,.
CC1=C[C@@H](CNC(=O)NC2CCCCC2)[C@H](C(C)C)C[C@H]1CC(=O)O,.
O=C(O)c1cc2c3c(c1)C1C=CCC1C(c1cccc([N+](=O)[O-])c1)N3CC1CC=CC21 (stereo not given),40%
Cc1nc2ccccc2n1C(=O)c1ccccc1[N+](=O)[O-],.
CN(C(=O)N1CCN(C(=O)N(C)c2ccccc2)CC1)c1ccccc1,.
CCOc1ccc(NC(=O)c2cccc([N+](=O)[O-])c2)cc1,.
SMILES,ST2 inh
COc1ccc(C2CC(c3cccc(OC)c3)Nc3ncnn32)cc1 (stereo not given),.
Cc1cc(OCc2nc3ccccc3[nH]2)ccc1C(C)C,.
CC(=O)Nc1cccc(-c2cn3ccsc3n2)c1,.
CC(=O)N1c2ccc(N=Cc3ccc(Cl)cc3)cc2CC1C (stereo not given),.
Clc1ccc(OC2=C(c3ccccc3)N3CCN=C3S2)cc1,45%
N#Cc1ccc(NC(=O)c2noc3c2CCc2ccccc2-3)cc1,.
O=C(O)C1CC=CCC1C(=O)Nc1ccc2c(c1)OCO2 (stereo not given),.
CC1=C[C@@H](CNC(=O)c2ccccc2)[C@H](C(C)C)C[C@H]1CC(=O)O,.
CCOc1ccc(/C=C2\N=C(SC)SC2=O)cc1,44%
CCN(CC)CCCNc1c2c(c(C#N)c3nc4ccccc4n13)CCC2,42.0%
Nc1ccc(-c2ccc3ccccc3n2)cc1,.
Cc1nc2ccccc2c2c1C(=O)N(c1cccnc1Cl)C2=O,.
O=C(O)c1cc(-c2ccc(Br)cc2)nc2ccc(Cl)cc12,.
O=C(c1cccn2c(=O)c3sccc3nc12)N1CCN(c2ccc(F)cc2)CC1,.
Cc1cc(N2N=C(c3ccccc3)CC2=O)nc(-c2ccccc2O)n1,31%
Cc1nc(SCC(=O)Nc2ccccc2)c2c(=O)n(C)c(=O)n(C)c2n1,.
CCOC(=O)C1(Cc2ccccc2)CCCN(C(=O)C#Cc2ccccc2)C1 (stereo not given),42%
CCC(C)n1c(=N)c(C(=O)NC2CCCCC2)cc2c(=O)n3ccccc3nc21 (stereo not given),.
Cc1ccc(Cn2c(Cl)nc3c2c(=O)n(C)c(=O)n3C)cc1,.
Cc1noc(C)c1-c1ccc(Cl)c(Cl)c1,49%
C1COC(COCc2nn3c(C4CC4)nnc3s2)C1 (stereo not given),.
CC(=O)c1ccc(NC(=O)C(Cc2ccccc2)N2C(=O)c3ccccc3C2=O)cc1 (stereo not given),.
Cn1c(=O)c(-c2ccccc2N)nc2cc3ccccc3cc21,32%
COc1cccc(C(C)N(C)C(=O)CCc2nnc(Cc3cc(OC)ccc3OC)o2)c1 (stereo not given),.
NC(=O)[C@H](Cc1ccc(O)cc1)NC(=O)C1=C[C@@H](NC(=O)c2cnccn2)[C@@H](O)[C@H](O)C1,44%
SMILES,ST2 inh
CCSc1nc2c(cc1C#N)CCCC2,.
CC1=NN(c2ccc(I)cc2)C(=O)/C1=C/c1ccc(N(C)C)cc1,38%
Cc1sc(NC(=O)C2CC=CCC2C(=O)O)nc1-c1ccccc1 (stereo not given),.
Clc1cccc(CN2CCOCC2)c1Cl,.
CCOc1ccc(-c2csc(NC(=O)c3ccc(OC)c(OC)c3)n2)cc1,.
CC1CCN(C(=O)c2cccc3c2-c2ccccc2/C3=N\O)CC1,.
Cc1c(-c2nccn2CCn2ccnc2)oc2ccccc12,.
COc1ccc2nc(NC(N)=NS(=O)(=O)c3ccc([N+](=O)[O-])cc3)nc(C)c2c1,.
COC(=O)C(C)C1Sc2ccccc2N(Cc2cc(C)ccc2C)C1=O (stereo not given),.
Cc1ccc2c(C)c(C(=O)N3CC(c4ccncc4)C3)oc2c1,.
c1ccc(-c2nnc(SCC3CCOCO3)n2-c2ccccc2)cc1 (stereo not given),31%
N#Cc1cc2c(=O)n3ccccc3nc2n(Cc2ccccc2)c1=N,.
CC1=C(C(=O)OC2CCCCC2)C(c2cccc(C)c2)n2nnnc2N1 (stereo not given),.
c1ccc(N=c2scc(-c3ccccc3)n2Cc2ccco2)cc1,62.0%
CC(=O)Nc1cc(C(=O)N2CCN(c3ccccn3)CC2)ccc1Sc1ccc(C)cc1,.
CN(CCc1cn[nH]c1)C(=O)[C@H]1C[C@@H](C(=O)O)N(C)[C@H]1c1ccccc1F,.
COc1cc2c(cc1OC)CN(CCC(=O)O)CC2,.
O=C(Cc1ccc(-n2c(=O)[nH]c3ccsc3c2=O)cc1)N1CCCCC1,.
COc1ccc2c(=O)c(-c3ccccc3)coc2c1C,.
CCN(CCc1nc2ccc(C)cc2[nH]1)C(=O)c1c[nH]c2c(C)cccc2c1=O,.
N#C/C(=C\c1cccc([N+](=O)[O-])c1)c1nc(-c2ccc3c(c2)OCO3)cs1,.
O=C(CN1C(=O)/C(=C/c2ccccc2F)Sc2ccccc21)NCCN1CCOCC1,.
Cc1ccc(-c2csc(/C(C#N)=C\c3ccc(C)o3)n2)cc1,51.0%
COc1cc(NS(=O)(=O)c2ccc3c(c2)c(=O)n(C)c(=O)n3C)cc(OC)c1,.
COc1ccc(-c2csc(/C(C#N)=C/c3ccccc3[N+](=O)[O-])n2)cc1,.
O=C1CCN(S(=O)(=O)c2ccccc2[N+](=O)[O-])CC1,.
Cc1ccc(C)c(Cn2c(=O)n(CCC(=O)NCc3ccccc3)c(=O)c3sccc32)c1,.
